Reference: PubChem BioAssay
Active and inactive are the calls of the source.

Test: E. coli acrAB mutant growth effects, primary screen, E. coli filamentation inducers, strain DRC39, OD650, 48 h (AID 1179);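 note: screen aims at cell division blockers that make cells filament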
Settings: E. coli DRC39 delta-acrAB growth, higher = more signal, called active from +8 up or from −8 down

z-score, inactive:
CCCC[C@@H]1C[C@H]1[C@@H](NC(=O)c1ccco1)c1ccc(-c2ccccc2)cc1 -1.2
O=C1O[C@@H](c2ccccc2)[C@@H](c2ccccc2)N2[C@@H](c3ccccc3OCCO)[C@]3(C(=O)Nc4ccc(C#CC5=CCCCC5)cc43)[C@@H](C(=O)N3CCCCCCC3)[C@H]12 -0.576
O=C1NC(=O)C2C1C=CC(C(O)c1cccs1)N2Nc1ccc(Cl)cc1Cl (stereo unspecified) -0.86
COC(=O)[C@]1(CCC(=O)OC(C)(C)C)N=C(c2ccc(OCCCO)cc2)O[C@@H]1c1ccccc1CN=[N+]=[N-] -0.721
COc1ccc(C(=O)Nc2ccc(CN3C(=O)[C@]4(O[C@H](CCO)[C@@H]([Si](C)(C)c5ccc(OC)cc5)[C@@H]4C)c4ccccc43)cc2)cc1 -0.416
CC1(C)C2C=C(C(O)C3C=CC4C(=O)NC(=O)C4N3Nc3ccc(Cl)cc3Cl)C[C@@H]1C2 (stereo partly specified) -1.08
C=C(COC)C(=O)CC[C@@H](OC(C)=O)c1ccc(CO)o1 -0.107
COC(=O)c1c(CC[C@@H](CO)NC(=O)NCCn2cc(C3(O)CCCC3)nn2)oc(C(C)=O)c1C(=O)OC -0.828
C=C(C(=O)CC[C@@H](OC(=O)c1cccnc1)c1ccccc1OCCO)C(C)C 0.195
CCOC(=O)C[C@H]1[C@H](OC(=O)c2ccc(C(=O)c3ccccc3)cc2)[C@@H](NC(=O)c2ccccc2)c2cc(OCCCO)ccc2N1C(=O)c1ccc2ccccc2n1 -0.374
COc1cc(NN2C(C(O)c3ccco3)C=CC3C(=O)N(c4ccccc4)C(=O)C32)cc(OC)c1OC (stereo unspecified) -1.32
COCCCNC(=O)[C@@]1(C)c2ccccc2C(=O)N(C(C)C)[C@H]1c1ccc(CO)cc1 -0.279
COc1cc2c(cc1OC)CN(C(=O)[C@@H]1[C@H]3C(=O)O[C@H](c4ccccc4)[C@H](c4ccccc4)N3[C@H](c3ccc(O)cc3)[C@@]13C(=O)Nc1ccccc13)CC2 -0.4
O=C(NC1CC1)[C@@H]1c2ccccc2C(=O)N(Cc2ccccc2Cl)[C@H]1c1ccc(CO)cc1 1.49
O=C1c2ccccc2[C@](Cc2ccccc2I)(C(=O)NCC(F)(F)F)[C@H](c2ccc(CO)cc2)N1Cc1ccccc1Cl 0.53
Cc1ccc(S[C@]2(C(=O)O)CC(=O)N(C(C)C)[C@@H]2c2ccc(CO)cc2I)cc1 1.42
COc1ccc(C#Cc2ccc3c(c2)[C@]2(C(=O)N3)[C@H](C(=O)NC[C@H](O)c3ccccc3)[C@H]3C(=O)O[C@H](c4ccccc4)[C@H](c4ccccc4)N3[C@@H]2c2ccc(O)cc2)cc1 0.51
COC(=O)[C@@]1(Cc2ccc(F)cc2)[C@H]2c3cc(C(=O)N4CCCC4)n(Cc4ccc(S(C)(=O)=O)cc4)c3C[C@H]2CN1C(=O)c1ccccc1 -0.704
O=C1C2C=CC(C(O)c3cccc4ccccc34)N(Nc3ccccc3F)C2C(=O)N1c1ccccc1 (stereo unspecified) -0.204
CCCC[C@@H]1C[C@H]1[C@@H](NC(=O)c1ccco1)c1ccccc1C(F)(F)F -0.127
CC(C)NC(=O)[C@@]1(c2ccc([N+](=O)[O-])cc2)CC(=O)N(C2CCCCC2)[C@@H]1c1ccc(CO)cc1I 0.0026
C=CCOC(=O)[C@H]1[C@@H]2C(=O)O[C@@H](c3ccccc3)[C@@H](c3ccccc3)N2[C@@H](c2ccc(OCCOC(=O)[C@H]3C[C@H]4C(=O)N[C@@H](CCCCNC(C)=O)C(=O)N4[C@H]3c3ccc(O)cc3)cc2)[C@]12C(=O)Nc1ccc(I)cc12 -1.16
Cc1ccc(S[C@]2(C(=O)NC3CC3)CC(=O)N(Cc3ccccc3)[C@@H]2c2ccc(CO)cc2I)cc1 0.753
CC1CC/C=C\[C@H]2OC34C=CCN(C(C)(C)C)C(=O)[C@H]3N(CCO)C(=O)[C@@H]4C2C(=O)O1 (stereo partly specified) -0.519
C=CCC(OC(C)=O)[C@@H]1[C@@H](N(Cc2ccc(-c3ccccc3)cc2)C(=O)Cc2ccc(OC)cc2)c2cc(OCCCO)ccc2N1C(=O)Cc1ccc2ccccc2c1 (stereo partly specified) -0.851
COC(=O)C(CC#Cc1ccc2c(c1)[C@]1(C(=O)N2)[C@H](C(=O)Nc2nc3ccccc3s2)[C@H]2C(=O)O[C@H](c3ccccc3)[C@H](c3ccccc3)N2[C@@H]1c1ccc(O)cc1)C(=O)OC -0.169
